For eight compounds, growth results are on record in PubChem BioAssay (NCI).

Among the test systems are HCT-15 colon; HT29 colon; SNB-75 CNS; SNB-19 CNS; U251 CNS; PC-3 prostate; SK-MEL-5 melanoma; UACC-62 melanoma; LOX IMVI melanoma; SK-MEL-28 melanoma; SK-MEL-2 melanoma; SN12C renal; UO-31 renal; TK-10 renal; ACHN renal; CAKI-1 renal; A498 renal; CCRF-CEM leukemia; MOLT-4 leukemia.
Assay in all cases: NCI-60 one-dose screen, 48 h (100 = growth as untreated, 0 = no growth, -100 = all killed)
Details in all cases: 10 µM

About 83,000 compounds went through this panel and 20% of them were active in at least one assay; those are over-represented in the sample as a whole.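 Values shown are percent growth following 48 h exposure of cells in 96-well plates to a single concentration of compound; below 10 was considered active.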 Values without a mark were called inactive. Calls of active or inactive are those of the source.

For `O=C(CCl)N1c2ccccc2Sc2ccc3ccccc3c21`, the growth is -51.3% (active) in the assay on HCT-15 colon; -76.1% (active) in the assay with HT29 colon; 3.3% (active) in the assay on SNB-75 CNS; 69.7% in the assay with SNB-19 CNS; 0.19% (active) in the assay on U251 CNS; -86.6% (active) in the assay with PC-3 prostate. The growth in the assay on SK-MEL-5 melanoma is 22.9%; in the assay with UACC-62 melanoma, -0.738% (active); with LOX IMVI melanoma, -78.3% (active); in the assay with SK-MEL-28 melanoma, 19.6%; in the assay on SK-MEL-2 melanoma, -25.5% (active); in the assay on SN12C renal, -49.1% (active). Further, the growth is -89.8% (active) in the assay on UO-31 renal; -57.7% (active) in the assay with TK-10 renal; -89.1% (active) with ACHN renal; -52.8% (active) in the assay with CAKI-1 renal; -90.2% (active) with A498 renal; -15.1% (active) in the assay with CCRF-CEM leukemia. The growth in the assay on MOLT-4 leukemia is -9.38% (active).
On to `COc1ccc(C2C=C(c3ccc(Cl)c(Cl)c3)N=C3SC(C)=CN32)cc1OC` (configuration not stated), for which the growth with HCT-15 colon was 80.7%; in the assay on HT29 colon, 62.9%; in the assay with SNB-75 CNS, 83.4%; in the assay with SNB-19 CNS it was 79.4%; with U251 CNS, 69.2%; in the assay on PC-3 prostate, 35.6%. Moreover, the growth was 85.1% in the assay on SK-MEL-5 melanoma; 82.9% in the assay on UACC-62 melanoma; 56.2% in the assay on LOX IMVI melanoma; 62.4% in the assay with SK-MEL-28 melanoma; 79.2% in the assay on SK-MEL-2 melanoma; 70.6% in the assay on SN12C renal. Moreover, the growth is 60.7% in the assay on UO-31 renal; 74.1% in the assay with TK-10 renal; 68.3% in the assay with ACHN renal; 61.7% in the assay on CAKI-1 renal; 105% in the assay with A498 renal; 58.5% with CCRF-CEM leukemia. Also, the growth in the assay with MOLT-4 leukemia is 48.8%.
With `COCCNCC(O)Cn1c2ccc(Cl)cc2c2cc(Cl)ccc21` (configuration not stated), the growth with HCT-15 colon is -54.1% (active); in the assay on HT29 colon, -15.5% (active); with SNB-75 CNS, 40.7%; with SNB-19 CNS, 24%; in the assay with U251 CNS it was -5.49% (active); in the assay with PC-3 prostate it was 8.25% (active). Also, the growth in the assay on SK-MEL-5 melanoma was -96.1% (active); with UACC-62 melanoma, -73.3% (active); in the assay on LOX IMVI melanoma it was -31.4% (active); with SK-MEL-28 melanoma it was -26.3% (active); in the assay on SK-MEL-2 melanoma, -79.4% (active); in the assay on SN12C renal, -91.9% (active). In addition, the growth was -20% (active) with UO-31 renal; 58.6% in the assay with TK-10 renal; 10.5% in the assay on ACHN renal; 8.86% (active) in the assay on CAKI-1 renal; 62.6% with A498 renal; -23.2% (active) with CCRF-CEM leukemia. Also, in the assay with MOLT-4 leukemia, the growth was 4.5% (active).
As to `O=NN(CCCl)C(=O)NCc1ccc(-c2ccc(CNC(=O)N(CCCl)N=O)cc2)cc1`, the growth with HCT-15 colon was 98.7%; with HT29 colon it was 96.9%; in the assay with SNB-75 CNS it was 82.7%; in the assay on SNB-19 CNS, 84.6%; in the assay on U251 CNS it was 70.3%; in the assay on PC-3 prostate, 86.7%. Moreover, the growth with SK-MEL-5 melanoma is 94.2%; in the assay with UACC-62 melanoma it was 86.2%; with LOX IMVI melanoma, 72.2%; with SK-MEL-28 melanoma, 104%; in the assay on SK-MEL-2 melanoma, 95.1%; in the assay on SN12C renal, 97.8%. Also, the growth is 67.7% with UO-31 renal; 105% in the assay with TK-10 renal; 105% in the assay with ACHN renal; 96.6% with CAKI-1 renal; 102% with A498 renal; 93.3% with CCRF-CEM leukemia. The growth with MOLT-4 leukemia is 82.3%.
As to `CC(C)OP(=O)(O)c1ncc(-c2ccc(C(F)(F)F)cc2)c(NC2CCCCCC2)n1`, the growth is 95.4% with HCT-15 colon; 47.5% with HT29 colon; 73% with SNB-75 CNS; 71.3% in the assay on SNB-19 CNS; 30.4% with U251 CNS; 24.2% with PC-3 prostate. The growth was 43% with SK-MEL-5 melanoma; 31.6% with UACC-62 melanoma; 64.6% with LOX IMVI melanoma; 51.4% with SK-MEL-28 melanoma; 65.4% in the assay on SK-MEL-2 melanoma; 54.4% in the assay with SN12C renal. Also, the growth is 60.2% in the assay on UO-31 renal; 67% in the assay on TK-10 renal; 34.6% in the assay with ACHN renal; 87% with CAKI-1 renal; 89.5% with A498 renal; 48.6% in the assay with CCRF-CEM leukemia. Further, the growth with MOLT-4 leukemia is 80.4%.
On to `COc1cc(-c2cc(-c3cc(OC)c(OC)c(OC)c3)nc3nc(N)[nH]c(=O)c23)ccc1Oc1ccnc2cc(Cl)ccc12`, for which the growth in the assay on HCT-15 colon was 14.6%; in the assay with HT29 colon, 104%; in the assay with SNB-75 CNS, -8.67% (active); in the assay with SNB-19 CNS, 59.4%; in the assay on U251 CNS it was 23%; in the assay on PC-3 prostate it was 25.9%. Besides, the growth was 27% in the assay with SK-MEL-5 melanoma; 49.8% in the assay with UACC-62 melanoma; 27.8% in the assay with LOX IMVI melanoma; 56.9% in the assay with SK-MEL-28 melanoma; 29.2% with SK-MEL-2 melanoma; 31.3% in the assay with SN12C renal. The growth in the assay on UO-31 renal is 46.3%; with TK-10 renal, 92.9%; in the assay with ACHN renal it was 48.4%; in the assay with CAKI-1 renal, 38.7%; with A498 renal, 84.9%; with CCRF-CEM leukemia, 18.2%. The growth in the assay on MOLT-4 leukemia was 17.7%.
For `Cc1nnc2c3nnc(-c4ccc(Cl)cc4)n3c3ccccc3n12`, the growth in the assay with HCT-15 colon is 97.4%; in the assay with HT29 colon it was 103%; with SNB-75 CNS, 89.1%; with SNB-19 CNS, 106%; with U251 CNS it was 100%; in the assay on PC-3 prostate it was 91.8%. The growth in the assay on SK-MEL-5 melanoma was 99.7%; in the assay with UACC-62 melanoma, 97.7%; with LOX IMVI melanoma, 97.2%; with SK-MEL-28 melanoma, 104%; with SK-MEL-2 melanoma, 99.9%; in the assay on SN12C renal, 97.7%. Moreover, the growth was 72.4% with UO-31 renal; 92% in the assay on TK-10 renal; 101% in the assay with ACHN renal; 93.2% in the assay on CAKI-1 renal; 94.3% in the assay on A498 renal; 90.3% in the assay with CCRF-CEM leukemia. The growth in the assay on MOLT-4 leukemia is 89.9%.
Turning to `CCCc1c(C)nc2scc(-c3ccc(Cl)cc3)n2c1=O`, the growth with HCT-15 colon was 101%; in the assay on HT29 colon it was 101%; with SNB-75 CNS, 97.9%; in the assay with SNB-19 CNS it was 105%; with U251 CNS it was 97.2%; in the assay on PC-3 prostate, 97.3%. Besides, the growth was 99.1% with SK-MEL-5 melanoma; 100% in the assay with UACC-62 melanoma; 95.8% with LOX IMVI melanoma; 112% in the assay with SK-MEL-28 melanoma; 95.1% in the assay on SK-MEL-2 melanoma; 96.3% with SN12C renal. Moreover, the growth is 73% in the assay on UO-31 renal; 102% in the assay with TK-10 renal; 95.3% with ACHN renal; 96.6% in the assay with CAKI-1 renal; 98.2% with A498 renal; 95% with CCRF-CEM leukemia. Moreover, in the assay on MOLT-4 leukemia, the growth is 87.1%.
